Several values for one entry are separate records, joined by “and”; a condition that tells them apart may be missing. Equal entries are not always repeated. Hit rate of the full screen: of about 5,500 compounds, about 2,000 (36%) were called active. Not shown: some 18% with an inconclusive outcome. Cut-off read from the data, not from the text of the source: active = normalized growth mostly below about 0.91 (no sharp cut-off); inconclusive = no clear call, values can overlap the other calls; inactive = mostly above about 0.92. This is one part of the list.
Test: chemical genetic growth profiling, strain panel (AID 1159580);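 note: tested at 20 µM; growth read once vehicle control cultures reached saturation at 30 °C; 1 = growth at the plate median or of vehicle wells; lower values mean less growth of the strain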
Conditions: S. cerevisiae deletion strains, growth OD

Measured: normalized growth

O=c1oc2ccccc2c(O)c1Cc1c(O)c2ccccc2oc1=O
inactive: locus YAL013W, strain DEP1, active compounds read low 1.01 | locus YAL021C, strain ccr4, active compounds read low 0.977 | locus YAL026C, strain drs2, active compounds read low 1.03 | locus YAL030W, strain snc1, active compounds read low 1.02 | locus YBL061C, strain skt5, active compounds read low 1.02 | locus YBR009C, strain hhf1, active compounds read low 1.01 | locus YBR021W, strain FUR4, active compounds read low 1.01 | locus YBR023C, strain chs3, active compounds read low 1.01 | locus YBR171W, strain sec66, active compounds read low 1.01 | locus YBR229C, strain ROT2, active compounds read low 0.998 | locus YBR231C, strain swc5, active compounds read low 1.02 | locus YBR279W, strain paf1, active compounds read low 1 | locus YCL011C, strain gbp2, active compounds read low 1.02 | locus YCL016C, strain dcc1, active compounds read low 1 | locus YCL029C, strain bik1, active compounds read low 0.968 | locus YCL069W, strain vba3, active compounds read low 1.02 | locus YCR088W, strain abp1, active compounds read low 1.02 | locus YDL005C, strain med2, active compounds read low 1.04 | locus YDL035C, strain GPR1, active compounds read low 1.04 | locus YDL040C, strain nat1, active compounds read low 1.03 | locus YDL074C, strain BRE1, active compounds read low 1.02 | locus YDL101C, strain DUN1, active compounds read low 1.01 | locus YDL185W, strain tfp1, active compounds read low 0.962 | locus YDL192W, strain arf1, active compounds read low 0.962 | locus YDR001C, strain nth1, active compounds read low 1 | locus YDR069C, strain doa4, active compounds read low 0.994 | locus YDR101C, strain arx1, active compounds read low 0.984 | locus YDR137W, strain rgp1, active compounds read low 1.03 | locus YDR159W, strain sac3, active compounds read low 0.936 | locus YDR162C, strain NBP2, active compounds read low 1.01 | locus YDR195W, strain ref2 1.01 | locus YDR297W, strain sur2, active compounds read low 1.01 | locus YDR318W, strain mcm21, active compounds read low 0.979 | locus YDR334W, strain swr1, active compounds read low 1.04 | locus YDR335W, strain msn5, active compounds read low 1.02 | locus YDR388W, active compounds read low 0.959 | locus YDR392W, strain spt3, active compounds read low 0.919 | locus YDR502C, strain sam2, active compounds read low 0.982 | locus YEL003W, strain gim4, active compounds read low 1.02 | locus YEL037C, strain rad23, active compounds read low 1.03 | locus YEL061C, strain CIN8 (second series), active compounds read low 1.03 | locus YEL061C, strain CIN8, active compounds read low 0.993 | locus YER015W, strain faa2, active compounds read low 1.01 | locus YER016W, strain bim1, active compounds read low 1.01 | locus YER110C, active compounds read low 0.96 | locus YER111C, strain swi4, active compounds read low 1.01 | locus YER155C, strain BEM2 (second series), active compounds read low 1.02 | locus YER155C, strain BEM2, active compounds read low 0.984 | locus YER167W, strain BCK2, active compounds read low 1.01 | locus YFR010W, strain ubp6, active compounds read low 1.02 | locus YGL078C, strain dbp3, active compounds read low 0.952 | locus YGL086W, strain mad1, active compounds read low 0.996 | locus YGL167C, strain pmr1, active compounds read low 1.01 | locus YGL173C, strain kem1, active compounds read low 1.01 | locus YGL227W, strain vid30, active compounds read low 1 | locus YGL240W, strain doc1, active compounds read low 0.984 | locus YGL248W, strain PDE1, active compounds read low 1.01 | locus YGL253W, strain hxk2, active compounds read low 1.02 | locus YGR078C, strain PAC10, active compounds read low 1.01 | locus YGR135W, strain pre9, active compounds read low 0.959 | locus YGR229C, strain SMI1, active compounds read low 1.02 | locus YGR252W, strain gcn5, active compounds read low 0.95 | locus YHR013C, strain ard1, active compounds read low 1 | locus YHR027C, strain rpn1, active compounds read low 1.01 | locus YHR030C, strain SLT2, active compounds read low 0.993 and 0.907 | locus YHR079C, strain IRE1 (second series), active compounds read low 0.963 | locus YHR079C, strain IRE1, active compounds read low 0.917 | locus YHR094C, strain hxt1, active compounds read low 0.96 | locus YHR129C, strain ARP1, active compounds read low 0.991 | locus YHR142W, strain chs7, active compounds read low 1.08 | locus YHR200W, strain rpn10, active compounds read low 0.98 | locus YIL066C, strain RNR3, active compounds read low 1 | locus YIL073C, strain SPO22, active compounds read low 0.979 | locus YIL125W, strain kgd1, active compounds read low 0.959 | locus YIR030C, strain dcg1, active compounds read low 0.96 | locus YJL092W, strain hpr5, active compounds read low 1.01 | locus YJL095W, strain BCK1 (second series), active compounds read low 1.01 | locus YJL095W, strain BCK1, active compounds read low 0.989 and 0.898 | locus YJL115W, strain asf1, active compounds read low 1.01 | locus YJL129C, strain trk1, active compounds read low 1 | locus YJL134W, strain LCB3, active compounds read low 0.987 | locus YJL154C, strain vps35, active compounds read low 1.02 | locus YJL164C, strain tpk1, active compounds read low 1.03 | locus YJL166W, strain qcr8, active compounds read low 0.995 | locus YJL168C, strain set2, active compounds read low 0.953 | locus YJL187C, strain SWE1 (second series), active compounds read low 1 | locus YJL187C, strain SWE1, active compounds read low 0.991 | locus YJR043C, strain POL32, active compounds read low 1.02
